In PubChem BioAssay (NCATS):
“And” between values parts separate entries of the source, which are not always exact repeats. Identical values can stand only once. Inconclusive results are not listed. A number with no mark means an inactive call. The source made the active and inactive calls. The call rests on the fitted dose curve; in most records, active means well fitted cell-killing curve with a large enough effect; inconclusive means small, poorly fitted or top-dose-only effect, or effect the other way; inactive means no such curve, though single readings can be large or run the other way.
Potency means the concentration at half of the fitted maximal effect.

Assay: Viability qHTS for spleen associated tyrosine kinase inhibitor (SYKi) naive MV4-11 cells (AID 1963823); further: nearly all actives have a fitted effect of over 40% in size
Conditions: MV4-11 AML viability, CellTiter-Glo luminescence, 72 h; series mostly up to 45 µM; viability (% of control): at the top concentration
Summary of the method: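 Read-out: CellTiter-Glo luminescence. Exposure: 72 hr, 37 C, 5% CO2, 95% humidity. Cells: MV4-11 without SYK inhibitor history, 500/well, qHTS format.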
With `NCCCC[C@H](N[C@@H](CCc1ccccc1)C(=O)O)C(=O)N1CCC[C@H]1C(=O)O` the “viability (% of control)” value was 67.8%.
In the case of `C[C@H]1CNC(=O)c2cnn3ccc(nc23)N[C@H](C)c2cc(F)ccc2O1`, the Potency is reported as 0.525 µM (active).
For `C[C@]12C=CC(=O)C=C1CC[C@H]1[C@@H]3C[C@@H](O)[C@](O)(C(=O)CO)[C@@]3(C)C[C@H](O)[C@@]12F`, the “viability (% of control)” value was 118%.
With `NNc1nnc(NN)c2ccccc12` the “viability (% of control)” value was 72.7%.
For `C/C=C/C[C@@H](C)C(=O)[C@H]1C(=O)N[C@@H](C(C)C)C(=O)N(C)CC(=O)N(C)[C@@H](CC(C)C)C(=O)N[C@@H](C(C)C)C(=O)N(C)[C@@H](CC(C)C)C(=O)N[C@@H](C)C(=O)N[C@H](C)C(=O)N(C)[C@@H](CC(C)C)C(=O)N(C)[C@@H](CC(C)C)C(=O)N(C)[C@@H](C(C)C)C(=O)N1C`, the Potency was 6.45 µM (active).
For `CN(C[C@@H]1COCCO1)S(=O)(=O)Nc1ccc2ccc3ncc(-c4cnn(C)c4)cc3c(=O)c2c1`, the Potency was 0.296 µM (active).
For `COCC(=O)Nc1c(I)c(C(=O)NCC(O)CO)c(I)c(C(=O)N(C)CC(O)CO)c1I` (stereo not given), the Potency was 0.0009 µM (active).
In the case of `Cc1ccc2nc(NC(=O)CSc3nc4c(c(=O)n3-c3ccccc3)SCC4)sc2c1`, the “viability (% of control)” value is reported as 64%.
With `CCCNC(=O)[C@H]1O[C@@H]1C(=O)N[C@H](C(=O)N1CCC[C@H]1C(=O)OC)C(C)CC` (stereo not given in full) the Potency was 1.66 µM (active).
With `CCCCCCC[N+](CC)(CC)CCCCc1ccc(Cl)cc1` the Potency was 1.68 µM (active).
With `CCN(CC)CCOC(=O)C(c1ccccc1)C1CCCCC1` (stereo not given) the “viability (% of control)” value was 1.64%.
For `Cc1nc(N)sc1-c1ccnc(Nc2ccc(N3CCOCC3)cc2)n1`, the Potency was 0.082 µM (active).
In the case of `COC(=O)C1=C(C)NC(c2ncc(F)cc2F)=N[C@H]1c1ccc(F)cc1Cl`, the Potency is reported as 20.9 µM (active).
In the case of `CCNC(=O)NCc1cccc(Cl)c1`, the “viability (% of control)” value is reported as 75.6%.
In the case of `Nc1ncnc2c1nc(Cl)n2[C@@H]1O[C@H](CO)[C@@H](O)[C@@H]1O`, the Potency is reported as 2.35 µM (active).
In the case of `CC[C@H](CC#N)OC(=O)N[C@@H](C)c1cccc(NC(=O)Nc2ccc(-c3cnco3)c(OC)c2)c1`, the Potency is reported as 326 nM (active) and 263 nM (active).
For `CCc1nc(C(N)=O)c(Nc2ccc(N3CCC(N4CCN(C)CC4)CC3)c(OC)c2)nc1NC1CCOCC1`, the Potency was 9 nM (active) and 18.6 nM (active).
With `C=C1C(=O)O[C@H]2C[C@H](C)C(/C=C/C(C)=O)=CC[C@H]12` the Potency was 1.18 µM (active).
In the case of `CN(C)CCCOC1(Cc2ccccc2)CCCCCC1`, the “viability (% of control)” value is reported as 80%.
In the case of `CN(C)CCN1C(=O)c2cccc3cc(NC(N)=O)cc(c23)C1=O`, the Potency is reported as 4.17 µM (active).
For `COc1ccc2cc1Oc1cc3c(cc1OC)CC[N+](C)(C)[C@H]3Cc1ccc(cc1)Oc1c(OC)c(OC)cc3c1[C@@H](C2)[N+](C)(C)CC3`, the “viability (% of control)” value was 64.2%.
With `Cc1ccc2c(n1)Oc1ccc(C(C)C(=O)OCC(=O)N(C)C)cc1C2` (stereo not given) the Potency was 11.9 µM (active).
With `NC(=O)Nc1sc(-c2ccc(F)cc2)cc1C(N)=O` the Potency was 1.86 µM (active).
In the case of `CCOc1cc(C(=O)N2CCC(N3CCN(C)CC3)CC2)ccc1Nc1ncc2c(n1)N(C1CCCC1)c1ccccc1C(=O)N2C`, the Potency is reported as 651 nM (active) and 1.05 µM (active).
In the case of `Cn1c(=O)c(F)c(Nc2ccc(I)cc2F)c2c(=O)n(C[C@@H](O)CO)cnc21`, the Potency is reported as 0.0332 µM (active).
With `CO[C@H]1O[C@@H]2O[C@@]3(C)CC[C@H]4[C@H](C)CC[C@@H]([C@H]1C)[C@@]24OO3` the Potency was 1.32 µM (active).
In the case of `N[C@@H](Cc1ccc(O)cc1)C(=O)O`, the viability (% of control) is reported as 88.5% [at 9.25 µM].
In the case of `COC(=O)Nc1nc2ccc(C(=O)C3CC3)cc2[nH]1`, the Potency is reported as 1.06 µM (active).
In the case of `O=C(O)CCC(=O)c1ccc(-c2ccccc2)cc1`, the “viability (% of control)” value is reported as 71.9%.
In the case of `Cc1cc(C(=O)Nc2cc(Nc3ccc4c(/C=C/c5ccccn5)n[nH]c4c3)ccc2F)n(C)n1`, the Potency is reported as 9.2 µM (active) and 5.25 µM (active).
With `CN1CCCC(n2nc(Cc3ccc(Cl)cc3)c3ccccc3c2=O)CC1` (stereo not given) the Potency was 10.6 µM (active).
In the case of `Clc1cc(Cl)cc(CNc2ncncc2-c2ccc3c(c2)OCO3)c1`, the Potency is reported as 20.6 µM (active).
With `Cc1cc(CS(=O)(=O)c2ccccc2)cc(OCc2ccc(CN3CCC[C@@H]3CO)cc2)c1` the Potency was 16.6 µM (active).
In the case of `COc1c(C)c2c(c(O)c1C/C=C(\C)CCC(=O)O)C(=O)OC2`, the Potency is reported as 750 nM (active) and 1.32 µM (active).
For `CCn1c(N)c(C(=O)NC)c(=O)c2ccc(C#CC(C)(O)COC)nc21` (stereo not given), the Potency was 4.17 µM (active).
